# Results published in PubChem BioAssay AID651947 (Broad Institute, 2012).
# Measured potencies and affinities stand elsewhere. Records with an inconclusive call do not appear. Unmarked numbers belong to inactive results.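 How the source made its calls: active means luminescence drop in HepG2 cells whose fitted half-effect dose is at most twice the top valid dose; inconclusive means flat curve with 30 to 70% signal loss, or unreliable fit; inactive means the rest.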
# Assay: HepG2 hepatoma cell viability loss – plate reader, dry powder, cytotoxicity control, dose response (AID 651947)
# Conditions: ATP luminescence (CellTiter-Glo), 48 h, stronger effect = lower value
compound,measurement,setting,value
Fc1ccc(CSc2nnc(-c3ccccc3)o2)cc1,max activity,at 0.38 µM,22%
same,max activity,at 12 µM,-25.4%
